In PubChem BioAssay AID1159580 (chemical genetic matrix, 2015):
“And” between values parts separate entries of the source, which are not always exact repeats. Equal values may be shown once. Out of some 5,500 compounds screened, about 2,000 (36%) were called active. Not shown: some 18% with an inconclusive outcome. Rule as the data show it: active = normalized growth mostly below about 0.91 (no sharp cut-off); inconclusive = no clear call, values can overlap the other calls; inactive = mostly above about 0.92. The list shows a part of the results.

Assay: chemical genetic growth profiling, strain panel (AID 1159580);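 also: tested at 20 µM; growth read once vehicle control cultures reached saturation at 30 °C; 1 = growth at the plate median or of vehicle wells; lower values mean less growth of the strain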
Details: S. cerevisiae deletion strains, growth OD

Measured: normalized growth

CC(=O)OCC(=O)[C@@]1(O)[C@H](C)CC2C3CCC4=CC(=O)C=C[C@]4(C)[C@@]3(F)[C@@H](O)C[C@@]21C (some centres undefined)
inactive: locus YAL013W, strain DEP1, hits give low values 1.01 | locus YAL021C, strain ccr4, hits give low values 0.959 | locus YAL026C, strain drs2, hits give low values 1 | locus YAL030W, strain snc1, hits give low values 0.969 | locus YBL061C, strain skt5, hits give low values 0.985 | locus YBR009C, strain hhf1, hits give low values 0.983 | locus YBR021W, strain FUR4, hits give low values 0.995 | locus YBR023C, strain chs3, hits give low values 0.978 | locus YBR171W, strain sec66, hits give low values 0.957 | locus YBR229C, strain ROT2, hits give low values 1.01 | locus YBR231C, strain swc5, hits give low values 0.962 | locus YBR279W, strain paf1, hits give low values 0.991 | locus YCL011C, strain gbp2, hits give low values 0.988 | locus YCL016C, strain dcc1, hits give low values 1.01 | locus YCL029C, strain bik1, hits give low values 1 | locus YCL061C, strain MRC1, hits give low values 0.98 | locus YCL069W, strain vba3, hits give low values 0.987 | locus YCR088W, strain abp1, hits give low values 0.984 | locus YDL005C, strain med2, hits give low values 0.964 | locus YDL035C, strain GPR1, hits give low values 1.03 | locus YDL040C, strain nat1, hits give low values 0.961 | locus YDL074C, strain BRE1, hits give low values 1.01 | locus YDL101C, strain DUN1, hits give low values 0.999 | locus YDL134C, strain PPH21, hits give low values 1.02 | locus YDL185W, strain tfp1, hits give low values 1.01 | locus YDL192W, strain arf1, hits give low values 0.998 | locus YDR001C, strain nth1, hits give low values 0.951 | locus YDR069C, strain doa4, hits give low values 0.948 | locus YDR101C, strain arx1, hits give low values 1.02 | locus YDR137W, strain rgp1, hits give low values 0.997 | locus YDR150W, strain NUM1, hits give low values 1.01 | locus YDR159W, strain sac3, hits give low values 0.962 | locus YDR162C, strain NBP2, hits give low values 1.02 | locus YDR195W, strain ref2 0.933 | locus YDR297W, strain sur2, hits give low values 0.988 | locus YDR318W, strain mcm21, hits give low values 0.999 | locus YDR334W, strain swr1, hits give low values 0.948 | locus YDR335W, strain msn5, hits give low values 0.966 | locus YDR388W, hits give low values 0.997 | locus YDR392W, strain spt3, hits give low values 1.07 | locus YDR502C, strain sam2, hits give low values 0.998 | locus YEL003W, strain gim4, hits give low values 0.981 | locus YEL037C, strain rad23, hits give low values 0.98 | locus YEL061C, strain CIN8 (second series), hits give low values 0.975 | locus YEL061C, strain CIN8, hits give low values 1.01 | locus YER015W, strain faa2, hits give low values 0.985 | locus YER016W, strain bim1, hits give low values 1.04 | locus YER110C, hits give low values 0.995 | locus YER111C, strain swi4, hits give low values 0.986 | locus YER155C, strain BEM2 (second series), hits give low values 0.967 | locus YER155C, strain BEM2, hits give low values 0.999 | locus YER167W, strain BCK2, hits give low values 1.01 | locus YFR010W, strain ubp6, hits give low values 0.958 | locus YGL078C, strain dbp3, hits give low values 0.997 | locus YGL086W, strain mad1, hits give low values 1 | locus YGL167C, strain pmr1, hits give low values 0.954 | locus YGL173C, strain kem1, hits give low values 0.961 | locus YGL227W, strain vid30, hits give low values 0.974 | locus YGL240W, strain doc1, hits give low values 0.949 | locus YGL248W, strain PDE1, hits give low values 1 | locus YGL253W, strain hxk2, hits give low values 0.984 | locus YGR078C, strain PAC10, hits give low values 1.01 | locus YGR135W, strain pre9, hits give low values 0.993 | locus YGR252W, strain gcn5, hits give low values 0.955 | locus YHR013C, strain ard1, hits give low values 0.998 | locus YHR027C, strain rpn1, hits give low values 0.982 | locus YHR030C, strain SLT2, hits give low values 1.01 | locus YHR079C, strain IRE1 (second series), hits give low values 0.996 | locus YHR079C, strain IRE1, hits give low values 1.01 | locus YHR094C, strain hxt1, hits give low values 0.995 | locus YHR129C, strain ARP1, hits give low values 1.01 | locus YHR142W, strain chs7, hits give low values 0.961 | locus YHR200W, strain rpn10, hits give low values 0.995 | locus YIL066C, strain RNR3, hits give low values 1.02 | locus YIL073C, strain SPO22, hits give low values 0.99 | locus YIL125W, strain kgd1, hits give low values 0.997 | locus YIR030C, strain dcg1, hits give low values 1 | locus YJL092W, strain hpr5, hits give low values 0.977 | locus YJL095W, strain BCK1 (second series), hits give low values 0.968 | locus YJL095W, strain BCK1, hits give low values 1.02 and 1.01 | locus YJL115W, strain asf1, hits give low values 0.951 | locus YJL129C, strain trk1, hits give low values 0.956 | locus YJL134W, strain LCB3, hits give low values 1.01 | locus YJL154C, strain vps35, hits give low values 0.964 | locus YJL164C, strain tpk1, hits give low values 1 | locus YJL166W, strain qcr8, hits give low values 0.915 | locus YJL168C, strain set2, hits give low values 1.01 | locus YJL187C, strain SWE1 (second series), hits give low values 1.01 | locus YJR043C, strain POL32, hits give low values 1 | locus YJR066W, strain TOR1, hits give low values 0.988 | locus YKL009W, strain mrt4, hits give low values 1 | locus YKL068W, hits give low values 0.998 | locus YKL085W, strain MDH1 (second series), hits give low values 1.03 | locus YKL085W, strain MDH1, hits give low values 1.03 | locus YKL160W, strain elf1, hits give low values 0.971 | locus YKL190W, strain CNB1, hits give low values 1.01 | locus YKR001C, strain vps1, hits give low values 0.988 | locus YKR026C, strain gcn3, hits give low values 0.964 | locus YKR091W, strain srl3, hits give low values 0.97 | locus YLL001W, strain dnm1, hits give low values 0.926 | locus YLL026W, hits give low values 0.991 | locus YLL041C, strain sdh2, hits give low values 0.955 | locus YLR027C, strain aat2, hits give low values 0.979 | locus YLR039C, strain RIC1, hits give low values 1.02 | locus YLR058C, strain SHM2, hits give low values 1.01 | locus YLR102C, strain apc9, hits give low values 0.993 | locus YLR113W, strain HOG1, hits give low values 1.02 | locus YLR221C, strain rsa3, hits give low values 1.02 | locus YLR258W, strain gsy2, hits give low values 0.992 | locus YLR262C, strain YPT6 (second series), hits give low values 0.92 | locus YLR262C, strain YPT6, hits give low values 1.02 | locus YLR268W, strain sec22, hits give low values 1.01 | locus YLR320W, strain mms22, hits give low values 1.02 | locus YLR330W, strain CHS5, hits give low values 1.01 | locus YLR342W, strain FKS1 (second series), hits give low values 1.04 | locus YLR342W, strain FKS1, hits give low values 0.969 | locus YLR357W, strain rsc2, hits give low values 0.982 | locus YLR370C, strain arc18, hits give low values 0.98 | locus YLR371W, strain rom2, hits give low values 0.997 | locus YLR384C, strain iki3, hits give low values 0.965 | locus YLR418C, strain cdc73, hits give low values 0.954 | locus YML016C, strain PPZ1, hits give low values 1.01 | locus YML032C, strain rad52, hits give low values 0.997 | locus YML120C, strain ndi1, hits give low values 0.973 | locus YML124C, strain tub3, hits give low values 1.03 | locus YMR058W, strain fet3, hits give low values 0.97 | locus YMR078C, strain ctf18, hits give low values 0.998 | locus YMR125W, strain sto1, hits give low values 0.963 | locus YMR129W, hits give low values 0.988 | locus YMR205C, strain PFK2, hits give low values 0.958 | locus YMR223W, strain ubp8, hits give low values 0.999 | locus YMR231W, strain pep5, hits give low values 0.965 | locus YMR307W, strain GAS1, hits give low values 0.959 | locus YNL067W, strain RPL9B, hits give low values 1.01 | locus YNL071W, strain lat1, hits give low values 0.992 | locus YNL183C, strain NPR1, hits give low values 0.974 | locus YNL209W, strain ssb2, hits give low values 0.993 | locus YNL233W, strain BNI4, hits give low values 1.01 | locus YNL248C, strain rpa49, hits give low values 1.01 | locus YNL250W, strain rad50, hits give low values 0.975 | locus YNL271C, strain bni1, hits give low values 1 | locus YNL298W, strain CLA4, hits give low values 0.989 | locus YNL307C, strain MCK1, hits give low values 0.998 | locus YNL322C, strain KRE1 (second series), hits give low values 0.961 | locus YNL322C, strain KRE1, hits give low values 0.995 | locus YNR049C, strain mso1, hits give low values 0.982 | locus YNR052C, strain pop2, hits give low values 1.01 | locus YOL012C, strain htz1 0.869 | locus YOL147C, strain pex11, hits give low values 0.999 | locus YOR001W, strain rrp6, hits give low values 0.963 | locus YOR061W, strain CKA2, hits give low values 1.02 | locus YOR069W, strain VPS5, hits give low values 1.01 | locus YOR070C, strain gyp1, hits give low values 0.99 | locus YOR080W, strain dia2, hits give low values 0.946 | locus YOR083W, strain WHI5, hits give low values 0.978 | locus YOR106W, strain vam3, hits give low values 0.927 | locus YOR136W, strain idh2, hits give low values 0.994 | locus YOR144C, strain elg1, hits give low values 0.999 | locus YOR184W, strain ser1, hits give low values 1.01 | locus YOR231W, strain MKK1, hits give low values 1.03 | locus YOR265W, strain rbl2, hits give low values 0.982 | locus YOR270C, strain vph1, hits give low values 0.95 | locus YOR290C, strain snf2, hits give low values 1 | locus YOR316C, strain cot1, hits give low values 1 | locus YPL051W, strain arl3, hits give low values 1.01 | locus YPL078C, strain atp4, hits give low values 0.934 | locus YPL106C, strain sse1, hits give low values 0.969 | locus YPL240C, strain hsp82, hits give low values 0.969 | locus YPL256C, strain CLN2, hits give low values 1.03 | locus YPR119W, strain clb2, hits give low values 0.997 | locus YPR141C, strain kar3, hits give low values 0.99 | locus YPR163C, strain tif3, hits give low values 0.996 | locus YPR167C, strain met16, hits give low values 1 | strain wtn01, hits give low values 0.997
